Rows were chosen to be rich in hits. Some 2.5% of all compounds tested hit in one or more screens of this group.
Cruzain inh Det – blocks cruzain activity in presence of Triton detergent | P25779 | purified cruzain, Z-FR-AMC fluorescence, 0.01% Triton | Potency, µM, inactives show max response, negative = inhibition, hits mostly inhibitors | hit rate 0.43% among 200,000 | AID 1478;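 note: plate controls were neutral wells for no effect and buffer without enzyme for full effect; nearly all actives have a fitted effect of over 40% in size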
Target sequence (P25779 123-467 limits assumed): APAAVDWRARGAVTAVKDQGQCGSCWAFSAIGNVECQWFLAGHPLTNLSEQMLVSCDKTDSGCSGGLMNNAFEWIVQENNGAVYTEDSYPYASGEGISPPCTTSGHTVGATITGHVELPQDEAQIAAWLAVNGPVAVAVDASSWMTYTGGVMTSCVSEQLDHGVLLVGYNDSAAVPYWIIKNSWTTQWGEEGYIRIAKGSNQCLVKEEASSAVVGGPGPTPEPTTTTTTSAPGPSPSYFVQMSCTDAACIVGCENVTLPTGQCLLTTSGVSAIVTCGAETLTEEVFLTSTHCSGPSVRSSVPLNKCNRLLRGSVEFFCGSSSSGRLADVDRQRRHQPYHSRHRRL
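Sodium acetate buffer (100 mM, pH 5.5) containing 5 mM DTT and 0.01% Triton X-100 hosted 1.5 nM cruzain and test compound for 15 min at room temperature. Cleavage of 2 uM Z-FR-AMC was then tracked by fluorescence.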
Cruzain inh noDet – inhibitors of Trypanosoma cruzi cruzain without detergent. P25779. purified cruzain, Z-FR-AMC fluorescence, no detergent. Potency, µM, without a hit: max response, negative = inhibition, hits mostly inhibitors. hit rate 2.3% among 200,000. AID 1476;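 note: plate controls were enzyme without inhibitor for no effect and buffer without enzyme for full effect; nearly all actives have a fitted effect of over 40% in size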
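Detergent-free condition (0.00005% Triton X-100) in acetate buffer pH 5.5 with DTT. 1.5 nM enzyme and compound were pre-mixed 15 min, then 2 uM Z-FR-AMC substrate added; reaction progress from fluorescence change between first and third reads (60 s).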
Active calls of the source: *; ? = inconclusive. Calls come from the whole dose curve; as a rule, active = well fitted curve in the direction sought with a large enough effect; inconclusive = small, poorly fitted or top-dose-only effect, or another doubt; inactive = no such curve, though single readings can be large; an effect the other way counts as inactive or inconclusive. Potency is the fitted concentration of half-maximal effect.

SMILES	Cruzain inh Det	Cruzain inh noDet
CCC1CN(C(=O)C2CCN(S(=O)(=O)c3c(C)noc3/C=C/c3ccccc3F)CC2)c2cc(C)ccc2O1 (stereo unspecified)	-4%	?
O=c1ccn(Cc2ccccc2)c(=O)n1Cc1ccccc1	-4%	3%
CCc1ccc(C2=NN(CCC(=O)NCCc3ccccc3)C(=O)CC2)cc1	-3%	?
CCOC(=O)c1ccc(OC(=O)c2cn(-c3ccc(C)cc3)c(=O)c3ccccc23)cc1	-2%	-19%
Cc1nn(-c2ccc([N+](=O)[O-])cc2)c2c1C(c1cccc(Br)c1)N1C(=N2)C(=O)Nc2ccccc21 (stereo unspecified)	-3%	4µM*
O=[N+]([O-])c1ccc(C2Oc3ccccc3C3CC(c4ccccc4)=NN32)s1 (stereo unspecified)	-11%	16µM*
CCCn1c(SC(C(=O)Nc2cccc(OC)c2)c2ccccc2)nc2ccccc2c1=O (stereo unspecified)	-4%	10µM*
O=C(COc1ccc(F)cc1)Nc1ccc(C(=O)OCc2cc(=O)n3nc(C4CC4)sc3n2)cc1	2%	-3%
O=C(CSc1nc(-c2ccccc2)cs1)Nc1nccs1	5%	25µM*
COc1ccc(/C=N/n2cc(-c3ccc(OC)cc3)nc2N)cc1	-8%	32µM*
CCC1=Nc2cc(C(=O)NCc3ccccc3OC)ccc2Sc2ccc(Cl)cc21	1%	32µM*
Cc1nn(-c2ccccc2)c(N2CCCCC2)c1/C=N/O	1%	-9%
O=C(Nc1cnn(C23CC4CC(CC(C4)C2)C3)c1)c1cc(-c2ccccc2)on1	-7%	?
O=C(N/N=C/c1ccc(OC(=O)c2cccs2)cc1)c1cccc(F)c1	-22%	20µM*
O=C(c1noc2c1CCCCC2)N1CCN(c2ccc(Cl)cc2)CC1	-6%	3%
CCN(C(=O)Cn1c(SCC(=O)Nc2ccc(OC)cc2)nc2ccccc21)c1cccc(C)c1	-5%	?
Cc1cc(-c2ccccc2)c(C#N)c(SCC(N)=O)n1	0%	-5%
CCn1c(CCNC(=O)c2ccc(F)cc2)nc2ccccc21	22µM*	2.5µM*
Cc1ccc2cc(/C=C3\N=C(c4ccccc4)OC3=O)c(N3CCOCC3)nc2c1	-12%	?
CCCCCC(=O)Nc1nc(C)c(-c2csc(Nc3ccccc3OCC)n2)s1	1%	7.9µM*
Cc1ccccc1Nc1sc(C(=O)c2ccc(F)cc2)c(N)c1C(=O)NCCc1ccccc1	-4%	?
O=C(N/N=C/c1cccc([N+](=O)[O-])c1)c1cccs1	-5%	-3%
CCCCOc1ccc(S(=O)(=O)NC(=O)NCc2ccc(OCCC)cc2)cc1	0%	25µM*
Cc1csc2nc(COC(=O)c3cccc(NC(=O)COc4ccccc4Cl)c3)cc(=O)n12	-2%	0%
CC1CCc2c(sc(NC(=O)c3ccc(-c4ccccc4[N+](=O)[O-])o3)c2C#N)C1 (stereo unspecified)	4%	10µM*
SMILES	Cruzain inh Det	Cruzain inh noDet
CCOc1ccc(-c2nonc2NC(=O)c2ccccc2C)cc1	9%	13%
CC(C)c1cc(C(=O)NC(C)c2ccccc2)no1 (stereo unspecified)	-3%	1%
COc1ccc(NC(=O)c2ccccc2NC(=O)CSc2ccccc2)cc1	-1%	-19%
CC(C)C(NS(=O)(=O)c1cccs1)C(=O)NCCN1CCN(c2ccccc2)CC1 (stereo unspecified)	20µM*	25µM*
Cc1ccc(C)c(SCC(=O)Nc2cccc(S(=O)(=O)NC3=NCCCCC3)c2)c1	-5%	-2%
COc1ccc(-c2nn(CC(=O)Nc3ccc(Cl)c(Cl)c3)c(=O)c3ccccc23)cc1	-1%	7.9µM*
COc1cc(CNCCSc2nnnn2C)ccc1OCc1ccccc1C	0%	2%
CC(C)C[C@H](NC(=O)C1OC1C(=O)O)C(=O)NCCCCN=C(N)N (stereo partly specified)	0.079µM*	0.04µM*
O=C(CCC1N=C2c3ccccc3N=C(SCc3ccc(Cl)cc3)N2C1=O)NC1CCCCC1 (stereo unspecified)	-4%	0%
Cc1ccccc1C(=O)Oc1cc(-c2ccc3c(c2)OCO3)cc(=O)c2c(C)oc(C)c12	-9%	20µM*
COc1ccc(C(=O)NCc2ccc3c(c2)CCN3C(=O)c2ccc(C)cc2)cc1	0%	-4%
Cc1cc(Nc2cccc(Cl)c2C)n2nc(Cc3ccccc3)nc2n1	-6%	3%
Fc1ccc2[nH]c3c(NCCN4CCOCC4)ncnc3c2c1	?	20µM*
Cc1ccc(N2CCn3c2nc2c3c(=O)n(Cc3cccc(Cl)c3)c(=O)n2C)cc1C	-2%	-6%
Cc1c(Cl)cccc1-n1nc(C)c2c(C)cc(=O)n(CC(=O)N3CCCc4ccccc43)c21	-7%	-5%
CCn1c(=O)cc(SCC(=O)Nc2cc(Cl)ccc2OC)c2ccccc21	-2%	?
C=CCn1c(=N)c(C#N)cc2c(=O)n3ccccc3nc21	28µM*	?
COC(=O)c1ccccc1NC(=O)c1cc(=O)c2ccc(C)c(C)c2o1	-2%	-3%
COc1ccc(NC(=O)c2c(NCc3cccs3)sc3c2CCCCC3)cc1	-8%	-14%
CCn1c(-c2ccc(-c3ccccc3)cc2)c[nH]c1=S	5%	10µM*
CCOc1ccc(Br)cc1S(=O)(=O)Nc1ccc(C(=O)OCC(=O)N(C)c2ccccc2)cc1	-7%	-16%
COc1ccc(/C=C\c2onc(C)c2S(=O)(=O)N2CCC(C(=O)Nc3cccc(OC)c3)CC2)cc1	-1%	?
CC(=O)Nc1ccc(NC(=O)c2ccc3c(c2)N(Cc2cccc(Cl)c2)C(=O)c2ccccc2S3(=O)=O)cc1	-5%	-20%
COc1cc2c(cc1NC(=O)C(C)Oc1ccccc1)oc1ccccc12 (stereo unspecified)	-9%	-14%
Cc1ccc(C2=CC(c3cccs3)n3nnnc3N2)cc1 (stereo unspecified)	5%	16µM*
SMILES	Cruzain inh Det	Cruzain inh noDet
COc1ccc(NC(=O)Cn2c(=O)n(Cc3nc(-c4ccccc4)no3)c(=O)c3cc4c(cc32)OCO4)c(OC)c1	-2%	16%
CCc1nc2ccccc2n1CCCCOc1ccccc1C	-7%	12%
COCc1c(Br)c(C)nc(OCC(=O)N/N=C/c2cc(C)n(-c3ccc([N+](=O)[O-])cc3)c2C)c1C#N	-3%	32µM*
COc1ccccc1-n1c(SCC(=O)NC2CCS(=O)(=O)C2)nc2cc([N+](=O)[O-])ccc21 (stereo unspecified)	-2%	?
Cc1ccc(-n2nnnc2CNC(=O)C(C)(C)C)cc1C	5%	7%
CC(=O)c1sc2nc(-c3cccs3)ccc2c1N	-13%	-8%
CCOc1cc(C(=O)NCCc2sc(-c3ccc(F)cc3)nc2C)cc(OCC)c1OCC	-5%	-3%
CCOC(=O)Cn1c(-c2nonc2NC(=O)c2ccccc2F)nc2ccccc21	-2%	25µM*
NC(N)=NS(=O)(=O)c1ccc(NC(=S)NC(=O)c2sc3ccccc3c2Cl)cc1	-3%	10µM*
CCOC(=O)c1c(C)[nH]c(C)c1S(=O)(=O)N1CCC(C(=O)NCc2ccccc2)CC1	1%	-5%
